What all share (assay): DAPPL (digital affinity profiling via proximity ligation, sequencing); 10 mM Tris-HCl pH 7.5, 50 mM NaCl, 1 mM DTT, 4% glycerol, room temperature, 30 min; GST-TFs on glutathione beads, 16-mer random dsDNA library, 0.1% formaldehyde crosslink after washing; high values mean tight binding
Assay [1] has as its target T1, FEV (Homo sapiens, UniProt Q99581 1-238).
T1 sequence: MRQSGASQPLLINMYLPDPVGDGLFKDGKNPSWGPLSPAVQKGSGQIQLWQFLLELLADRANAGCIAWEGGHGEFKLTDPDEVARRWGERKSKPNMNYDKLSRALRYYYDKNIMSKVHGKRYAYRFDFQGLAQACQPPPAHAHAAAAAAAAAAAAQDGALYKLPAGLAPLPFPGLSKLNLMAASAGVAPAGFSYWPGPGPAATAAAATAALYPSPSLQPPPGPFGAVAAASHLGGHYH
As to conditions: protein: recombinant; tags: N-terminal GST; dsDNA, one strand shown. An outline of the steps:
(§1)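 Beads coated with glutathione captured GST-fused human transcription factors that had been expressed in yeast, and the factors were then given DNA barcodes and pooled with a tag-only sample. The pools were incubated with 200 nmole of a random double-stranded 16-mer DNA library in Tris/NaCl/DTT/glycerol buffer for 30 min at room temperature, washed, crosslinked with 0.1% formaldehyde and proximity-ligated with BsaI/T4 ligase at 37 °C for 1 h. PCR amplification and Illumina NextSeq500 sequencing came last. Binding signal is each hexamer's read frequency for a factor divided by its frequency for the tag-only sample.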

The target of assay [2] is ETV5 (Homo sapiens, UniProt P41161 1-510). As to conditions: protein: recombinant; tags: N-terminal GST; dsDNA, one strand shown. The procedure, abridged:
as §1

In assay [3] the target is HSF1 (Homo sapiens, UniProt Q00613 1-529). As to conditions: protein: recombinant; tags: N-terminal GST; chain copies: 3; dsDNA, one strand shown. An outline of the steps: as §1
In assay [4] the target is T2, SPIC (Homo sapiens, UniProt Q8N5J4 1-248).
T2 sequence: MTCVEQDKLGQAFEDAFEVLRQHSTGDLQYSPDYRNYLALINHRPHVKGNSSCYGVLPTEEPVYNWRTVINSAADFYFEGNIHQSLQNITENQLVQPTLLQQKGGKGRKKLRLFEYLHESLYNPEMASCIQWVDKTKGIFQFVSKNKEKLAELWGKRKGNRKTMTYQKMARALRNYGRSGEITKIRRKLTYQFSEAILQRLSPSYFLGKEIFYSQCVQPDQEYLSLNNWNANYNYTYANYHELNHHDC
As to conditions: protein: recombinant; tags: N-terminal GST; dsDNA, one strand shown. The procedure, abridged:
as §1

In assay [5] the target is ELF4 (Homo sapiens, UniProt Q99607 1-663). As to conditions: protein: recombinant; tags: N-terminal GST; dsDNA, one strand shown. An outline of the steps:
as §1

For assay [6], the target named is T3, ELK4 (Homo sapiens, UniProt P28324-2 1-405).
T3 sequence: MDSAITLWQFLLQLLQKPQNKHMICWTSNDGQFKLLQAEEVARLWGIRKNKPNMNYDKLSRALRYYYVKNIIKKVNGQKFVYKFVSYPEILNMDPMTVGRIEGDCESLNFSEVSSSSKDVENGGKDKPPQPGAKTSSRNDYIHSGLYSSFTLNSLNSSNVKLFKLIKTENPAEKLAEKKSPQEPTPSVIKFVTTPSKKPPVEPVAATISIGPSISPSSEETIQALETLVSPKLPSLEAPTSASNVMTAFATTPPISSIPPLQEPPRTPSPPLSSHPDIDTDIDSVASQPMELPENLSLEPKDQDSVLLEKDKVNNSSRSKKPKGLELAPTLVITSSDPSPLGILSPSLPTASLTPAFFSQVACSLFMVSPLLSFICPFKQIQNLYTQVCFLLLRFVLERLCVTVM
As to conditions: protein: recombinant; tags: N-terminal GST; dsDNA, one strand shown. An outline of the steps:
as §1

In assay [7] the target is T4, ETV2 (Homo sapiens, UniProt O00321 1-342).
T4 sequence: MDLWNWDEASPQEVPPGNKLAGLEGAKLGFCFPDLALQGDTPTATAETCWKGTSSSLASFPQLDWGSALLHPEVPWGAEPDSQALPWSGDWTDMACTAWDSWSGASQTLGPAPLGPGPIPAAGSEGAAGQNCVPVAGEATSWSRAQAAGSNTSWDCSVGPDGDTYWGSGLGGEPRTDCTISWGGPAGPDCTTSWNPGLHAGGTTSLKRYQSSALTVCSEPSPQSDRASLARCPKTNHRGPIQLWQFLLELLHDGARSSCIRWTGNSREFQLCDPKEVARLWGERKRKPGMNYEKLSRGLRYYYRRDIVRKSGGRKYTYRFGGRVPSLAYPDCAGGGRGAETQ
The following applies: protein: recombinant; tags: N-terminal GST; dsDNA, one strand shown. The procedure, abridged:
as §1

In assay [8] the target is T5, ELF3 (Homo sapiens, UniProt P78545 1-371).
T5 sequence: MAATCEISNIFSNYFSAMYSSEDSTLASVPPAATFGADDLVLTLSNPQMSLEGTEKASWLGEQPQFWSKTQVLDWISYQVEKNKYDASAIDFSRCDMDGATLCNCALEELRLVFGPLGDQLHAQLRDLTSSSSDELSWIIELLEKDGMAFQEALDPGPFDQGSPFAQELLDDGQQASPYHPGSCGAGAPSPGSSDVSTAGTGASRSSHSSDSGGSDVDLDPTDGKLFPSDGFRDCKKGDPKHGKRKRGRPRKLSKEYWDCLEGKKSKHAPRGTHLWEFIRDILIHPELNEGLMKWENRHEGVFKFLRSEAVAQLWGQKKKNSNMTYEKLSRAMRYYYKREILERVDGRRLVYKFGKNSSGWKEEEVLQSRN
The following applies: protein: recombinant; tags: N-terminal GST; dsDNA, one strand shown. The procedure, abridged:
as §1

The target of assay [9] is CRX (Homo sapiens, UniProt O43186 1-299). As to conditions: protein: recombinant; tags: N-terminal GST; dsDNA, one strand shown. An outline of the steps: as §1
For assay [10], the target named is ETV1 (Homo sapiens, UniProt P50549 1-477). The following applies: protein: recombinant; tags: N-terminal GST; dsDNA, one strand shown. The procedure, abridged:
as §1

For assay [11], the target named is T6, ERF (Homo sapiens, UniProt P50548 1-548).
T6 sequence: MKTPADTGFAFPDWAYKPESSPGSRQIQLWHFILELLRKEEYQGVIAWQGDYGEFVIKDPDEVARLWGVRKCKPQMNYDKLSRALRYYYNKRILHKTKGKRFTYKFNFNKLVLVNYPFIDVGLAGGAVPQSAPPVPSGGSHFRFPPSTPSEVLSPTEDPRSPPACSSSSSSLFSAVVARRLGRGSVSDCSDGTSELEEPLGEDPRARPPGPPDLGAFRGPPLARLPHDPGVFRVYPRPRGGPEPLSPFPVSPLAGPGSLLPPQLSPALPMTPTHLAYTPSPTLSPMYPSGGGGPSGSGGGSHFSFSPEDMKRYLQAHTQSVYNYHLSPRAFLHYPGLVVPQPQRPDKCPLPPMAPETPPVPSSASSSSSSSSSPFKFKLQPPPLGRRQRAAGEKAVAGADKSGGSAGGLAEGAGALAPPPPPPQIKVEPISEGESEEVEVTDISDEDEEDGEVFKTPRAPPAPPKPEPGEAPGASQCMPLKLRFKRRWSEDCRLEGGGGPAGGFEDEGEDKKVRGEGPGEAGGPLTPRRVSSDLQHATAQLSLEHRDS
As to conditions: protein: recombinant; tags: N-terminal GST; dsDNA, one strand shown. An outline of the steps:
as §1

Assay [12] concerns the target T7, ETV3L (Homo sapiens, UniProt Q6ZN32 1-361).
T7 sequence: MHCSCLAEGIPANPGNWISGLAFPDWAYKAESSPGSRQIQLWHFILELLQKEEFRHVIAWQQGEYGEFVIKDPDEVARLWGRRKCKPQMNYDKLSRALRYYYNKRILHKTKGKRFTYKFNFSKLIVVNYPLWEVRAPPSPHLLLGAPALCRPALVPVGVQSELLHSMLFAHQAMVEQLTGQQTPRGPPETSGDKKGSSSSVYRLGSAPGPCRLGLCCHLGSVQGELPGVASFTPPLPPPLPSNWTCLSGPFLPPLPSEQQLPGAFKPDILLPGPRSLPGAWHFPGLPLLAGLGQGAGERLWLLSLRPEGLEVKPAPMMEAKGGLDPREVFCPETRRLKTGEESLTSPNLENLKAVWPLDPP
The following applies: protein: recombinant; tags: N-terminal GST; dsDNA, one strand shown. The procedure, abridged: as §1

In assay [13] the target is T8, ETS2 (Homo sapiens, UniProt P15036 1-469).
T8 sequence: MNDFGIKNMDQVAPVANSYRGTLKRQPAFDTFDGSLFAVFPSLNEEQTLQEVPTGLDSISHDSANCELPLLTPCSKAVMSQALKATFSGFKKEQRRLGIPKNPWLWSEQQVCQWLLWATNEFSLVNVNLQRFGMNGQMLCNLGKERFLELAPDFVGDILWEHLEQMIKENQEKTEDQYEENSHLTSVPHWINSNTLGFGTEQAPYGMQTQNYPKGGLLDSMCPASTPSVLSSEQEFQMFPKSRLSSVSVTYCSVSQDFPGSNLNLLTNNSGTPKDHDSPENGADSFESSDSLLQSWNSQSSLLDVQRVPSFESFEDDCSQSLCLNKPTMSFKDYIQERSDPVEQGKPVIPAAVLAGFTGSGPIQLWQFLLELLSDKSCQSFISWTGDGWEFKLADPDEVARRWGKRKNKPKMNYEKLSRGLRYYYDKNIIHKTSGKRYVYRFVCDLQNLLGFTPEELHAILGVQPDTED
The following applies: protein: recombinant; tags: N-terminal GST; dsDNA, one strand shown. An outline of the steps: as §1

Assay [14] addresses T9, SPDEF (Homo sapiens, UniProt O95238 1-335).
T9 sequence: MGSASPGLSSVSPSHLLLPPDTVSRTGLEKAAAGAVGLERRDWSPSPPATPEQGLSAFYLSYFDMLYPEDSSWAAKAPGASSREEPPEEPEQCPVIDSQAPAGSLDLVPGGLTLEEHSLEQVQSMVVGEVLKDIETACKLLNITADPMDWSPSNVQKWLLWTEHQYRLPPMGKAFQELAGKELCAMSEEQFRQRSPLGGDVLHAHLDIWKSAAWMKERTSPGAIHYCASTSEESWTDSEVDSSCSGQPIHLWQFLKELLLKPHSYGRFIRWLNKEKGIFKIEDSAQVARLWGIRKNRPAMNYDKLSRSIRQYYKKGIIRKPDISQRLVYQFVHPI
The following applies: protein: recombinant; tags: N-terminal GST; dsDNA, one strand shown. An outline of the steps:
as §1

Assay [15] addresses T10, ETV7 (Homo sapiens, UniProt Q9Y603 1-341).
T10 sequence: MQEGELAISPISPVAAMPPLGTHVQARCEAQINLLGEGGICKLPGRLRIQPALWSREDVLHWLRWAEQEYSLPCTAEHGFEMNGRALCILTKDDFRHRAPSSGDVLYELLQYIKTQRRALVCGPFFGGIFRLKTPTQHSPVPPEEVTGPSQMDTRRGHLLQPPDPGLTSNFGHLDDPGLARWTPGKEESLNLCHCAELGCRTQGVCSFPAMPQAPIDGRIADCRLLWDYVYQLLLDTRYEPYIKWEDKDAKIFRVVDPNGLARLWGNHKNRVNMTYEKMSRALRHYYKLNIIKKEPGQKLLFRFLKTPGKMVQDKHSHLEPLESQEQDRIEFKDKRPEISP
The following applies: protein: recombinant; tags: N-terminal GST; dsDNA, one strand shown. An outline of the steps: as §1

Assay [16] deals with T11, ELF5 (Homo sapiens, UniProt Q9UKW6-2 1-255).
T11 sequence: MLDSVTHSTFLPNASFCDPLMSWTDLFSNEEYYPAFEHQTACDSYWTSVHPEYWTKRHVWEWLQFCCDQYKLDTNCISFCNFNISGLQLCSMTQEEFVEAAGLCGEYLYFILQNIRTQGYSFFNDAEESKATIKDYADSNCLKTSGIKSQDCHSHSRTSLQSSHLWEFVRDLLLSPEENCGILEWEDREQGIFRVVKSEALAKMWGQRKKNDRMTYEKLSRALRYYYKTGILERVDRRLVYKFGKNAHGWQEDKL
As to conditions: protein: recombinant; tags: N-terminal GST; dsDNA, one strand shown. The procedure, abridged: as §1

The target of assay [17] is T12, ETV3 (Homo sapiens, UniProt P41162-2 1-143).
T12 sequence: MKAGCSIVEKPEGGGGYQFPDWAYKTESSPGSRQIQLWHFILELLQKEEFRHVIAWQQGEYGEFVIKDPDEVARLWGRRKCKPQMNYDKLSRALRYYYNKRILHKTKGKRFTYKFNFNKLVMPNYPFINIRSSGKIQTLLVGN
The following applies: protein: recombinant; tags: N-terminal GST; dsDNA, one strand shown. The procedure, abridged: as §1

The target in assay [18] is ETV6 (Homo sapiens, UniProt P41212 1-452). As to conditions: protein: recombinant; tags: N-terminal GST; dsDNA, one strand shown. The procedure, abridged: as §1
Sequence of ETV6 (P41212 whole entry): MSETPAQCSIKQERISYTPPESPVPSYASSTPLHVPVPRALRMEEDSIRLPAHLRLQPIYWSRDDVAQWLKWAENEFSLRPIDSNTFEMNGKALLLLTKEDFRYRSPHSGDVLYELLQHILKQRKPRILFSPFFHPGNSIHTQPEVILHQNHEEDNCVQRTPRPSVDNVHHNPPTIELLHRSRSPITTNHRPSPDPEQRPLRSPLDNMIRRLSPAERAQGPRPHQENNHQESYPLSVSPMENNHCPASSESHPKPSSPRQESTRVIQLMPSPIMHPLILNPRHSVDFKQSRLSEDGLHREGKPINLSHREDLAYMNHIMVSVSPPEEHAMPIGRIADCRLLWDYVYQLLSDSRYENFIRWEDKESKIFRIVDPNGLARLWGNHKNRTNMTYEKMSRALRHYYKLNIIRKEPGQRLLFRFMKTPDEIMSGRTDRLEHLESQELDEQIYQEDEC

Sequence of ELF4 (Q99607 whole entry): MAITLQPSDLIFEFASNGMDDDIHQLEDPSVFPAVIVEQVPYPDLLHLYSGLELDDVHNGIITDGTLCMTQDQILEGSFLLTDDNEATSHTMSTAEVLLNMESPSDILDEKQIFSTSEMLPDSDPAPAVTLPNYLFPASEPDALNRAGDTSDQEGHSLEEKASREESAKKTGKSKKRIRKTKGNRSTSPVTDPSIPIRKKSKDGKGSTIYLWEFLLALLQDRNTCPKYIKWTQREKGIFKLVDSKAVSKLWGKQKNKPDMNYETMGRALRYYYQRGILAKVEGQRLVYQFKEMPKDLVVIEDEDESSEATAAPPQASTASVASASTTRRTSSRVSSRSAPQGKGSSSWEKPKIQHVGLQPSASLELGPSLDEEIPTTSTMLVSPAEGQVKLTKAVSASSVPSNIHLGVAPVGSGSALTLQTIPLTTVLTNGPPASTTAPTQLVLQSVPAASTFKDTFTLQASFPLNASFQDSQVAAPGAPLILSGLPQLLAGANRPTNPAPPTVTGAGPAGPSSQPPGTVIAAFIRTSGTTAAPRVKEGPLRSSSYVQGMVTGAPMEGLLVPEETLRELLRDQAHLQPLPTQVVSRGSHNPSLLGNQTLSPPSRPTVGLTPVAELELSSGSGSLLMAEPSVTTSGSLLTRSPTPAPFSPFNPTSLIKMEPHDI
Sequence of HSF1 (Q00613 whole entry): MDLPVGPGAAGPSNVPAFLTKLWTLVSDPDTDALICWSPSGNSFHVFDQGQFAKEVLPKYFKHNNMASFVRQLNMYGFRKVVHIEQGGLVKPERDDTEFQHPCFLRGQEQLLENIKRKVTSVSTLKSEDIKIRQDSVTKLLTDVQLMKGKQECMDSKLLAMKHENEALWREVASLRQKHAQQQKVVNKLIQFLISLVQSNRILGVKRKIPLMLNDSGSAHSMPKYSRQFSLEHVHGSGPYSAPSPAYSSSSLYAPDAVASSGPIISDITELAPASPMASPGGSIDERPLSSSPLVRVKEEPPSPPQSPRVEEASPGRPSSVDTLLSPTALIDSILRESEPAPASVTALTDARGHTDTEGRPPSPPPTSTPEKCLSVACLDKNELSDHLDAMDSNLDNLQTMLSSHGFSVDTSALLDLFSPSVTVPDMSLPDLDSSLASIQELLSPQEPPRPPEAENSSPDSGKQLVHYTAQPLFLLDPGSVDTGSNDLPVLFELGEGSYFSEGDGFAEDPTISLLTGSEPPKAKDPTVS
Sequence of CRX (O43186 whole entry): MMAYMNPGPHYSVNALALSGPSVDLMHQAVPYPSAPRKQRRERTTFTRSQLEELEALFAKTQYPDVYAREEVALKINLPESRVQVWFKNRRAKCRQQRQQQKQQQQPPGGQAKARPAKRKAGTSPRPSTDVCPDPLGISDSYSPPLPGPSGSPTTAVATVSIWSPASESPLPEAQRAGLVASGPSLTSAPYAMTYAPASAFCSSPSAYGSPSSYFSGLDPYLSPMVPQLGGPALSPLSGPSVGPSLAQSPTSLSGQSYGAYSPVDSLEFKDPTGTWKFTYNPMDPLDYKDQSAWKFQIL
Sequence of ETV5 (P41161 whole entry): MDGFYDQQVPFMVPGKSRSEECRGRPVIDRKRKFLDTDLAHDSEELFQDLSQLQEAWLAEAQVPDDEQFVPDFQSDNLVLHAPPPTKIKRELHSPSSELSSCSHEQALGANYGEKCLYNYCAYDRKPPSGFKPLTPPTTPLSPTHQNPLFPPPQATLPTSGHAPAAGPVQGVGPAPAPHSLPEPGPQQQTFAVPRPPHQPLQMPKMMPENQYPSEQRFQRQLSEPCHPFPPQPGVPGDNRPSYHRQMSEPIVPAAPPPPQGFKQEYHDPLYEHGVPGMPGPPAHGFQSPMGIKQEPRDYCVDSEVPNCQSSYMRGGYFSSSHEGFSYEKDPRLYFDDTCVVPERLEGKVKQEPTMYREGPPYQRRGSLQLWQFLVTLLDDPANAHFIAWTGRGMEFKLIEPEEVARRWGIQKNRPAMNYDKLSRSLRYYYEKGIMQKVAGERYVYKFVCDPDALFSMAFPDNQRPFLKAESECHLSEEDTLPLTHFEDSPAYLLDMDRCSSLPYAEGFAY
Sequence of ETV1 (P50549 whole entry): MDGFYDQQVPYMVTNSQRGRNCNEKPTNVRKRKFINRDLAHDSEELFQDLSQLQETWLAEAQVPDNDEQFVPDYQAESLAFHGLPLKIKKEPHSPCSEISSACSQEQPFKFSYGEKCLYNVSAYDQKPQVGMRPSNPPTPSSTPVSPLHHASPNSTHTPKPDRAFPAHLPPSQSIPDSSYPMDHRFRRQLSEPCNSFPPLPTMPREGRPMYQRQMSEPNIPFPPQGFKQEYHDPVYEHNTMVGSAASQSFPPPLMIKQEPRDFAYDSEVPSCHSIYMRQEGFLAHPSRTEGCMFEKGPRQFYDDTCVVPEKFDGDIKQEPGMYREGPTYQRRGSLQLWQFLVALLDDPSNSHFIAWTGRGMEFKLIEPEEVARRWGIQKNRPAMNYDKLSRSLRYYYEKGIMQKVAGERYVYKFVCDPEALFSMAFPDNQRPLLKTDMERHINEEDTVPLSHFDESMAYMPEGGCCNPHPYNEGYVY

With TCTAGT, the binding signal is 1.03 fold enrichment (6-mer frequency, TF over GST control) in assay [1]; 1.06 fold enrichment (6-mer frequency, TF over GST control) in assay [2]; 2.32 fold enrichment (6-mer frequency, TF over GST control) in [3]; 1.18 fold enrichment (6-mer frequency, TF over GST control) in assay [4]; 1.09 fold enrichment (6-mer frequency, TF over GST control) in assay [5]; 1.17 fold enrichment (6-mer frequency, TF over GST control) in assay [6]. Also, the binding signal in [7] is 1.04 fold enrichment (6-mer frequency, TF over GST control); in assay [8] it was 1.28 fold enrichment (6-mer frequency, TF over GST control); in assay [9], 1.37 fold enrichment (6-mer frequency, TF over GST control); in assay [10], 1.01 fold enrichment (6-mer frequency, TF over GST control); in assay [11] it was 1.25 fold enrichment (6-mer frequency, TF over GST control); in assay [12] it was 1.05 fold enrichment (6-mer frequency, TF over GST control). The binding signal is 1.17 fold enrichment (6-mer frequency, TF over GST control) in assay [13]; 1.06 fold enrichment (6-mer frequency, TF over GST control) in [14]; 1.1 fold enrichment (6-mer frequency, TF over GST control) in assay [15]; 1.04 fold enrichment (6-mer frequency, TF over GST control) in assay [16]; 1.08 fold enrichment (6-mer frequency, TF over GST control) in assay [17]; 1.12 fold enrichment (6-mer frequency, TF over GST control) in [18].

These data come from article PMC7862700, “An all-to-all approach to the identification of sequence-specific readers for epigenetic DNA modifications on cytosine”.
